# Experimental data: PubChem BioAssay (Tox21)
# Values joined by “and” are separate entries in the source; they are usually repeats but may differ in a detail not shown here. Equal entries are not always repeated. Inconclusive results are not listed. A call without a number means that no potency is given here. Some compounds were tested as several samples or in several runs, with calls that do not always agree. Active and inactive are the calls of the source. Unless noted, calls follow the shape of the dose curve; as a rule, active = well fitted curve in the direction sought with a large enough effect in the repeat runs; inconclusive = weak or mixed curves; inactive = no such curve, though single readings can be large; an effect the other way counts as inactive or inconclusive.
# How the values were obtained:
# [1] = qHTS assay to identify small molecule antagonists of the estrogen related receptor (ERR) signaling pathway from Tox21 library - cell viability counter screen (AID 1224834); also: nearly all actives have a fitted effect of over 30% in size; also: potency is read from the fitted curve at half-maximal effect
# In short: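 In this quantitative HTS format, ERR cells receive compounds in DMSO and are incubated for 17.5 h at 37 C. Live-cell protease activity is then detected with CellTiter-Fluor.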
# [2] = target: Luciferin 4-monooxygenase (Photinus pyralis) (UniProt P08659); assay: qHTS assay to identify small molecule inhibitors of firefly luciferase (AID 1224835); also: nearly all actives have a fitted effect of over 25% in size
# In short: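 Biochemical qHTS: compounds run as interplate titrations against purified firefly enzyme, with D-luciferin and ATP each at its KM concentration. Light output recorded by CCD imaging.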
# [3] = qHTS assay to identify small molecule agonists of the constitutive androstane receptor (CAR) signaling pathway - cell viability counter screen (AID 1224836); also: nearly all actives have a fitted effect of over 45% in size
# In short: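 Multiplexed viability check: HepG2-CYP2B6-hCAR cells, 15-point compound dosing, 0.75 uM PK11195 final, 23 h at 37 C, CellTiter-Fluor fluorescence.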
# [4] = qHTS assay to identify small molecule antagonists of the constitutive androstane receptor (CAR) signaling pathway - cell viability counter screen (AID 1224837); also: nearly all actives have a fitted effect of over 45% in size
# In short: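 In quantitative HTS format, compounds at 15 concentrations were applied to HepG2 cells double-transfected with hCAR and CYP2B6-2.2kb under 50 nM CITCO stimulation; live-cell protease activity was read after 23 hr via CellTiter-Fluor.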
# [5] = qHTS assay to identify small molecule antagonists of the estrogen related receptor signaling pathway with the pleiotropic PPARgamma coactivator (PGC) from Tox21 10K library - cell viability counter screen (AID 1224840; active = well fitted cell-killing curve with a large enough effect in the repeat runs, not every such curve was filed as active; also: nearly all actives have a fitted effect of over 40% in size; also: potency is read from the fitted curve at half-maximal effect)
# In short: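 Viability counter screen, PGC/ERR cells: 17.5 h compound exposure at 37 C, CellTiter-Fluor fluorescence endpoint.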
# [6] = qHTS assay to identify small molecule antagonists of the estrogen related receptor signaling pathway with the pleiotropic PPARgamma coactivator (PGC) from Tox21 10K library (AID 1224841; call rule not given here; also: actives are mostly falling curves and most rising ones were filed inactive; nearly all actives have a fitted effect of over 50% in size)
# In short: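 In the PGC/ERR line, DMSO solutions of test chemicals are pin-delivered to 2,000 cells/well six hours after dispensing. Following eighteen hours' incubation, One-Glo reagent is added and luminescence recorded.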
# [7] = qHTS assay to identify small molecule agonists of the estrogen related receptor signaling pathway with the pleiotropic PPARgamma coactivator (PGC) from Tox21 10K library (AID 1224842); also: nearly all actives have a fitted effect of over 15% in size
# In short: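 PGC/ERR reporter cell line, 2,000 cells per well, incubated 6 h at 37 C before 23 nL compound in DMSO was added. After 18 h at 37 C, One-Glo luminescence read following 30 min at room temperature.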
# [8] = target: Thyrotropin receptor (Homo sapiens) (UniProt P16473); assay: qHTS assay to identify small molecule agonists of the thyroid stimulating hormone receptor (TSHR) signaling pathway (AID 1224843; calls by dose curve; also: nearly all actives have a fitted effect of over 45% in size; also: potency is read from the fitted curve at half-maximal effect)
# In short: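 HEK293/TSHR, 800 cells/well; cpd 30 min RT; add cAMP-d2 + anti-cAMP-cryptate, 1 h RT; fluorescence read on plate reader. 15-pt titration, n=3.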
# [9] = qHTS assay to identify small molecule agonists of the hypoxia (HIF-1) signaling pathway - cell viability counter screen (AID 1224844; calls by dose curve; also: nearly all actives have a fitted effect of over 50% in size)
# In short: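 Same wells as the HIF-1 reporter screen; ME-180 cells carrying HRE-bla, 17 hr treatment at 37C; CellTiter-Glo luminescence read after 30 min at room temperature.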
# [10] = qHTS assay to identify small molecule agonists of H2AX (AID 1224845; active = well fitted activation curve with a large enough effect in the signal ratio in the repeat runs, not every such curve was filed as active; the % refers to the signal ratio)
# In short: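 Wild-type CHO-K1 cells, plated overnight, exposed 3hr at 37C to 15 concentrations (0.76% DMSO final). Lysed, then HTRF anti-pH2AX (S139) cryptate and anti-H2AX-d2 antibodies, 24 hr room temperature; 665/620 nm emission read.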
# [11] = qHTS assay to identify small molecule agonists of the hypoxia (HIF-1) signaling pathway (AID 1224846; active = well fitted activation curve with a large enough effect in the signal ratio in the repeat runs, not every such curve was filed as active; the % refers to the signal ratio)
# In short: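 In ME-180 cells bearing an HRE-bla construct, 17 h treatment with DMSO-dissolved compounds at 37C was followed by CCF4-AM loading to quantify reporter induction.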
# [12] = qHTS assay to identify small molecule agonists of H2AX - cell viability counter screen (AID 1224847; calls by dose curve; also: nearly all actives have a fitted effect of over 30% in size; also: potency is read from the fitted curve at half-maximal effect)
# In short: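 After overnight plating of 1000 CHO-K1 cells per well, a 15-concentration compound series was applied for 3 hr at 37C. Luminescence from CellTiter-Glo, read following 30 min at room temperature, reflected cell viability.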
# [13] = qHTS assay to identify small molecule antagonists of the estrogen related receptor (ERR) signaling pathway from Tox21 library (AID 1224848); also: nearly all actives have a fitted effect of over 50% in size; also: potency is read from the fitted curve at half-maximal effect
# In short: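 Compounds dissolved in DMSO are pin-transferred onto ERR reporter cells (2,000 per well) that have settled for 6 h at 37 C. Plates then incubate 18 h at 37 C before ONE-Glo luciferase reagent and a luminescence read 30 min later.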
# [14] = qHTS assay to identify small molecule agonists of the estrogen related receptor (ERR) signaling pathway from Tox21 library (AID 1224849; calls by dose curve; also: nearly all actives have a fitted effect of over 15% in size); conditions: ERR reporter cell line, ONE-Glo luciferase, 18 h; at 92.4 µM (top of the series)
# In short: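 Reporter cells (ERR, NTP source) treated with Tox21 10K compounds 18 h, 37 C. Readout: ONE-Glo luminescence, 30 min RT.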
# [15] = qHTS RealTime-Glo MT Cell Viability Assay in HepG2 cells - 24 hour (AID 1224867); also: nearly all actives have a fitted effect of over 50% in size; also: potency is read from the fitted curve at half-maximal effect
# In short: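 Luminescence read-out: viable HepG2 cells reduce a prosubstrate to a NanoLuc substrate, giving a signal proportional to live cell number. Reads taken at 0, 8, 16, 24, 32 and 40 h of compound exposure at 37 C.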
# [16] = qHTS RealTime-Glo MT Cell Viability Assay in HEK293 cells - 32 hour (AID 1224868); also: nearly all actives have a fitted effect of over 50% in size; also: potency is read from the fitted curve at half-maximal effect
# In short: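 Nonlytic real-time viability readout: viable cells convert prosubstrate to NanoLuc substrate, giving luminescence proportional to live cell number. HEK293, 600 cells/well, compound added after 5 h, continuous culture at 37 C.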
# [17] = A CellTox Green Cytotoxicity Assay to monitor cytotoxicity in HEK293 cells - 0 hour (AID 1224869); also: nearly all actives have a fitted effect of over 50% in size
# In short: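 Homogeneous no-lysis format: HEK293 cell suspension mixed with CellTox Green reagent, seeded, incubated 5 h at 37 C/5% CO2, then dosed by pintool with compound in DMSO.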
# [18] = target: Nuclear receptor subfamily 1 group I member 3 (Homo sapiens) (UniProt Q14994); assay: qHTS assay to identify small molecule agonists of the constitutive androstane receptor (CAR) signaling pathway (AID 1224839); also: nearly all actives have a fitted effect of over 15% in size; also: potency is read from the fitted curve at half-maximal effect;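 as to activation: HepG2 cells stably carrying human CAR and a CYP2B6 luciferase reporter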
# In short: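 Using human hepatoma HepG2 cells engineered with hCAR and a CYP2B6-2.2kb reporter, 15-concentration compound series were incubated 24 h alongside PK11195 at 0.75 uM final, with luminescence quantified afterwards.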
# [19] = target: Nuclear receptor subfamily 1 group I member 3 (Homo sapiens) (UniProt Q14994); assay: qHTS assay to identify small molecule antagonists of the constitutive androstane receptor (CAR) signaling pathway (AID 1224838); also: nearly all actives have a fitted effect of over 40% in size; also: potency is read from the fitted curve at half-maximal effect
# In short: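 CITCO-stimulated (50 nM final) HepG2 cells stably transfected with hCAR and CYP2B6-2.2kb luciferase were exposed to compounds at 15 concentrations for 24 h at 37 C/5% CO2. A luciferase reagent was added and luminescence recorded after 30 min.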
# Sequence of Nuclear receptor subfamily 1 group I member 3 (Homo sapiens) (Q14994 whole entry, looked up): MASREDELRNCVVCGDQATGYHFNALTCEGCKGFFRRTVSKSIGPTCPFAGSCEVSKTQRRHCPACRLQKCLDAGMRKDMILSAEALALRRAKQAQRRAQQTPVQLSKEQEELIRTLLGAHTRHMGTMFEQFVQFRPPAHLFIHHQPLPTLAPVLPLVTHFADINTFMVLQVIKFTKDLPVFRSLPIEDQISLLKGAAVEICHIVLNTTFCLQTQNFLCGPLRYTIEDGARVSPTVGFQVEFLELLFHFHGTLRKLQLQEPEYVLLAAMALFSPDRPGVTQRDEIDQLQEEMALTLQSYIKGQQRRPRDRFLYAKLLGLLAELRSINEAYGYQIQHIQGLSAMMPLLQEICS
# Sequence of Thyrotropin receptor (Homo sapiens) (P16473 whole entry, looked up): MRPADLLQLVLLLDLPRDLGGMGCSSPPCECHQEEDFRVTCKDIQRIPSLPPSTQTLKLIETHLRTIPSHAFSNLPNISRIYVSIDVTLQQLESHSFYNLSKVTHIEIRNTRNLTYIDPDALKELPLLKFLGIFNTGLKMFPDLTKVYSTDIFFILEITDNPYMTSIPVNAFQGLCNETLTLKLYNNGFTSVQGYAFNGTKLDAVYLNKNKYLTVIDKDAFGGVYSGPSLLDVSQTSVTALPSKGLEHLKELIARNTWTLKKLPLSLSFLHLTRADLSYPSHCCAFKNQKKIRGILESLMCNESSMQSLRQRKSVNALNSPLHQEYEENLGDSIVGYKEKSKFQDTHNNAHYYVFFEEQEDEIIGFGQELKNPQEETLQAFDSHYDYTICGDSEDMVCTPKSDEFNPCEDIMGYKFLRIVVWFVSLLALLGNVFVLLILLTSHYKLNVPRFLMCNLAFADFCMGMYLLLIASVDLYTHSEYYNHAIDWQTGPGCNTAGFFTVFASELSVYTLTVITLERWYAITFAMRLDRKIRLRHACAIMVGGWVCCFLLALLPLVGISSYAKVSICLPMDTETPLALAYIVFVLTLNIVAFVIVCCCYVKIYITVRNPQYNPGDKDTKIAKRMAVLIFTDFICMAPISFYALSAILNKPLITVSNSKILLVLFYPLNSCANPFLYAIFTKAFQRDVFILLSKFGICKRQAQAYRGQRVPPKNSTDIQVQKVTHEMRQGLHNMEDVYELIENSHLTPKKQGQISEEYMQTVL
# Sequence of Luciferin 4-monooxygenase (Photinus pyralis) (P08659 whole entry, looked up): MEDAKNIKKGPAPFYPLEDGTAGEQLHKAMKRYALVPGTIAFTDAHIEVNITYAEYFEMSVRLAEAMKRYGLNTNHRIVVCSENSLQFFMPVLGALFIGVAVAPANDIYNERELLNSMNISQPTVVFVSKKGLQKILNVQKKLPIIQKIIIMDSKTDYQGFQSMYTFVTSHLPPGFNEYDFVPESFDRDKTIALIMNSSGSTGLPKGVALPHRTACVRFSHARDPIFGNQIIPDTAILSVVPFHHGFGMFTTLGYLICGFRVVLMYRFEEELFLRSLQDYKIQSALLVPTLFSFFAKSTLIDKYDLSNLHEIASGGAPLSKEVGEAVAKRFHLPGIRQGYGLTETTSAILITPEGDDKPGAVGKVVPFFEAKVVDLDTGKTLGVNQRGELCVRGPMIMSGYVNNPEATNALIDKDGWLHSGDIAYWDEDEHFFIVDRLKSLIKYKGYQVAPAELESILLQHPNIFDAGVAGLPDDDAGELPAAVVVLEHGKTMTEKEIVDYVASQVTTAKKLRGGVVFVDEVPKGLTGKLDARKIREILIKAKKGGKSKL
Compound,Potency [1],Potency [2],Potency [3],Potency [4],Potency [5],Potency [6],Potency [7],Potency [8],Potency [9],outcome [10],Potency [11],Potency [12],Potency [13],"activity change, positive = activation [14]",Potency [15],Potency [16],Potency [17],Potency [18],Potency [19]
CCOCCOCCO,inactive,inactive,inactive,inactive,inactive,inactive,inactive,inactive,inactive,inactive,inactive,inactive,inactive,-1.39% (inactive) and 2.46% (inactive),inactive,inactive,inactive,–,–
C[Si](C)(C)O[Si](C)(C)C,inactive,inactive,inactive,inactive,inactive,–,–,inactive,inactive,inactive,inactive,inactive,–,–,inactive,–,inactive,–,–
c1ccc(Nc2ccccc2)cc1,48.5 µM (active) and inactive,–,inactive,inactive,inactive,inactive,inactive,inactive,inactive,inactive,inactive,–,27.3 µM (active) and inactive,-73.5% (inactive) and -5.69% (inactive),inactive,–,inactive,inactive,–
CCC(C)OC(=O)c1ccc(O)cc1 (configuration not stated),inactive,–,inactive,inactive,inactive,inactive,–,inactive,inactive,inactive,inactive,inactive,inactive,6.7% (active),inactive,–,inactive,61.5 µM (active) and 54.5 µM (active),inactive
CNCCCC12CCC(c3ccccc31)c1ccccc12,61.1 µM (active) and inactive,inactive,–,–,48.6 µM (active) and inactive,–,–,4.33 µM (active) and 26.6 µM (active),inactive,–,–,113 µM (active),–,–,49 µM (active) and 23.9 µM (active),49 µM (active) and 23.9 µM (active),inactive,–,21.7 µM (active) and inactive
CC1=CCC(C(C)(C)O)CC1 (configuration not stated),inactive,inactive,inactive,inactive,inactive,–,–,inactive,inactive,inactive,inactive,inactive,–,–,inactive,–,inactive,–,–
